# Results taken from paper PMC4552634, “A New Set of Chemical Starting Points with Plasmodium falciparum Transmission-Blocking Potential for Antimalarial Drug Discovery” (PLoS ONE, 2015).
# Where two headings read alike, the source gives them in different places. Out of some 13,000 compounds screened, about 3,200 (25%) showed an effect of 50% or more. The list shows a part of the results.
# System: P. falciparum stage V gametocytes
# Set-up: BacTiter-Glo ATP luminescence viability of purified stage V gametocytes in 384-well plates, per cent inhibition versus DMSO
# Details: 48 h, 5 µM, inhibitor
SMILES,% Inhibition [%],% Inhibition (% Inhibition) [%]
CCN(c1ccccc1)S(=O)(=O)c1ccc(OC)c(NC(=O)c2cccc(C(F)(F)F)c2)c1 [TCMDC-125343],14.96,–
CCc1cccc(OCC2CCCN(c3ccc(C(=O)NC4CC4)cn3)C2)c1 (stereo not shown) [TCMDC-134039],7.857,–
Cc1noc(C)c1C(=O)N1CCc2cc3nccc(N4CCN5CCC[C@H]5C4)c3cc21 [TCMDC-140041],-37.7,–
C/C=C1\CN2CC[C@H]1C[C@H]2[C@H](O)c1ccnc2ccc(OC)cc12 [TCMDC-138275],–,1.908
CS(=O)(=O)c1ccc(CNCc2cccc(-c3cccc(-c4nc5cc(C(F)(F)F)ccc5[nH]4)c3)c2)cc1.O=C(O)C(F)(F)F [TCMDC-132899],-4.854,–
CCOC(=O)/C(=N\OC(C)(C)C(=O)NCc1ccc(O)c(O)c1)c1csc(NC(c2ccccc2)(c2ccccc2)c2ccccc2)n1 [TCMDC-132099],-13.25,–
CC(C)(C)c1ccc(Cn2nc(C(=O)N3CCN(C(=O)C4CCCO4)CC3)c3ccccc32)cc1 (stereo not shown) [TCMDC-134381],-2.653,–
O=C1c2ccccc2CN1CCCN1CCC(Oc2ccc(F)cc2)CC1 [TCMDC-141252],-41.1,–
Nc1ccc(-c2nc3ccc(Cc4ccc5nc(-c6ccc(N)cc6)[nH]c5c4)cc3[nH]2)cc1 [TCMDC-123486],52.65,–
O=c1cc(NCCCNCc2cccc(I)c2)[nH]c2ccccc12 [TCMDC-139414],-42.93,–
OC(CNC1CCCCC1)Cn1c2ccc(I)cc2c2cc(I)ccc21 (stereo not shown) [TCMDC-124074],101.6,–
COc1cc2nc(N3CCC(CNCc4ccc(-c5ccc(C(F)(F)F)cc5)cc4)CC3)nc(N)c2cc1OC [TCMDC-138757],94.11,–
Cc1[nH]c(C)c(-c2ccc(Oc3ccc(Cl)cc3)cc2)c(=O)c1C [TCMDC-137378],85.12,–
COC(=O)[C@@H](NC(=O)[C@@H](Nc1ccc(C#N)c2ccccc12)C(C)(C)C)c1ccc(O)cc1 [TCMDC-136607],78.97,–
Cc1c(Cn2ncc(N3CC(C)NC(C)C3)c(Cl)c2=O)cccc1NC(=O)Nc1ccc(-c2ccccc2)cc1 (stereo not shown) [TCMDC-141936],-6.259,–
COc1ccc(CCN(C)CCOc2ccc(NC(=O)COc3ccc4sc5ccccc5c(=O)c4c3)cc2)cc1OC [TCMDC-132111],31.27,–
COc1ccc(Nc2nccc(N3CCC(NC(=O)Nc4ccc5c(c4)OCO5)C3)n2)cc1 (stereo not drawn) [TCMDC-133617],-60.34,–
COCc1ccc(CN2CCC(C(=O)Nc3ccc(-c4nc5ccccc5[nH]4)cc3)CC2)o1 [TCMDC-124678],-40.1,–
CC(CN(C)C)Oc1ccc2[nH]c(-c3cccc(OCc4ccccc4)c3)nc2c1C#N (stereo not shown) [TCMDC-133767],6.337,–
O=C(N[C@H]1CCN(Cc2ccc(OCCN3CCCC3)c(Cl)c2)C1)c1ccc(Cl)c(Cl)c1 [TCMDC-140273],27.77,–
COc1ccc(Cl)cc1N1CCN(CCCNC(=O)c2ccc(-c3nc4cc(Cl)c(F)cc4[nH]3)s2)CC1 [TCMDC-140102],7.975,–
Cc1ccc(NC(=O)c2ccc(NCCCN(C)Cc3ccccc3)c([N+](=O)[O-])c2)cc1F [TCMDC-125686],12.99,–
COc1cc(OC)cc(C(=O)Nc2nc(-c3ccccn3)cs2)c1 [TCMDC-125345],25.53,–
OC1CCCN(Cc2ccc(-c3ccc(-c4nc5ccc(F)cc5[nH]4)s3)cc2)C1 (stereo not drawn) [TCMDC-133821],-16.69,–
CC(C)Oc1cc2c(cc1NS(=O)(=O)c1ccc(-c3ccc(Cl)s3)cc1F)CCN(C)CC2 [TCMDC-141582],18.13,–
Oc1ccc(CCNc2nc(NCc3cccc(OCc4cccc(F)c4)c3)nc(N3CCNCC3)n2)cc1 [TCMDC-133812],-36.91,–

SMILES,% Inhibition [%],% Inhibition (% Inhibition) [%]
Cc1nnc(Sc2ncnc3scc(-c4ccc(F)cc4)c23)s1 [TCMDC-125239],77.07,–
COc1ccc(CN2CCC(NCc3cccc([N+](=O)[O-])c3)CC2)cc1 [TCMDC-141201],64.68,–
CCOC(=O)N(C)/N=C/[C@H](CCc1ccccc1)NC(=O)[C@H](CC(C)C)NC(=O)c1cc2cccc(OC)c2o1 [TCMDC-136018],75,–
O=C(Nc1ccc(OC2CCN(Cc3ccc(F)cc3)C2)c(Cl)c1)c1ccco1 (stereo not shown) [TCMDC-133761],61.05,–
CC(C)N1CCN(c2ccc(OCCCCN3CCN(c4cccc(Cl)c4Cl)CC3)c(C(F)(F)F)c2)CC1 [TCMDC-136646],-6.976,–
NC1CCN(Cc2cccc(-c3cccc(-c4nc5ccccc5[nH]4)c3)c2)C1 (stereo not shown) [TCMDC-133875],72.93,–
COc1ccc(C(=O)C2CC2CN(C)CCC(O)c2ccc(Cl)c(Cl)c2)cc1 (stereo not shown) [TCMDC-136792],-25.71,–
COc1cc2nc(NCCC(C)C)n3nc(-c4ccccc4)nc3c2cc1OC [TCMDC-124451],-18.82,–
COc1ccc(NC(=O)NC2CCN(CCCOc3ccnc4cc(Cl)ccc34)C2)cc1OC (stereo not drawn) [TCMDC-136148],-28.4,–
COc1ccc(CNC2Cc3ccccc3C2)cc1-c1ccc(S(=O)(=O)NCCc2ccccn2)s1 [TCMDC-132255],98.81,–
Cc1ccc(C)c2sc(N3CCN(C(=O)c4ccc([N+](=O)[O-])o4)CC3)nc12 [TCMDC-124315],103,–
O=C(Nc1ccc(-c2cccc(-c3nc4ccc(C(F)(F)F)cc4[nH]3)c2)cc1)Nc1ccc(F)c(F)c1F [TCMDC-133228],-36.32,–
CC1CN(C(=O)c2sc3ccccc3c2Cl)CC(C)O1 (stereo not shown) [TCMDC-125225],2.721,–
COC(=O)c1ccc(CC(C)NCC(O)c2cccc(C(F)(F)F)c2)cc1F (stereo not shown) [TCMDC-131519],6.156,–
Cc1c(S(=O)(=O)Nc2cccc(CCN3CCCCC3CCN3CCCC3)c2)sc2ccc(Cl)cc12 (stereo not shown) [TCMDC-134097],7.809,–
N=C(NCCCc1ccccc1)c1cccc(C(=N)NCCCc2ccccc2)n1 [TCMDC-137453],100.2,–
OCC1CCN(Cc2ccc(-c3ccc(-c4nc5ccccc5[nH]4)cc3)cc2)CC1 [TCMDC-133927],-51.35,–
Cc1cc(NCCC(=O)Nc2ccccc2)nc(NCCOc2ccccc2)n1 [TCMDC-134878],88.65,–
COc1ccc2nccc([C@@H](O)CN3CCC(NCc4ccc5c(n4)NC(=O)CS5)C(F)C3)c2c1 (stereo partly drawn) [TCMDC-141718],-27.67,–
Cc1ccc(Nc2c3ccccc3nc3ccc(C)cc23)cc1 [TCMDC-124153],-51.64,–
CCN(CC)CCN(CCCc1ccc(-c2ccc(C(F)(F)F)cc2)cc1)C(=O)Cn1c(CCc2cccc(F)c2F)nc(=O)c2c1CCC2 [TCMDC-140984],42.45,–
COc1ccc2nccc([C@@H](O)CN3CCC(NCc4ccc5scnc5c4)CC3)c2c1 [TCMDC-141081],9.68,–
COc1ccc2ncc(F)c(CCN3CCC(CNC(=O)C(=O)c4c[nH]c5ccccc45)CC3)c2n1 [TCMDC-135874],3.215,–
O=C(CCCCCNC(=O)c1ccc(O)c(-c2ccc(Cl)c(Cl)c2)c1)NCc1cccc(C(F)(F)F)c1 [TCMDC-140831],18.4,–
COc1ccc2ccc(F)c(CCN3CCC(NCc4cc5c(cn4)OCCO5)CC3)c2n1 [TCMDC-136226],1.241,–
CC(C)Oc1ccccc1-c1csc(C(=O)NCC2CCN(Cc3ccc(C(C)(C)C)cc3)C2)c1 (stereo not drawn) [TCMDC-134512],5.537,–

SMILES,% Inhibition [%],% Inhibition (% Inhibition) [%]
CCN(CC)CCN(Cc1ccc(-c2ccc(C(F)(F)F)cc2)cc1)C(=O)CN1C(CCc2cccc(F)c2F)=NS(=O)(=O)c2ccccc21 [TCMDC-141806],67.96,–
COc1cccc(C2CCN(CCCCNC(=O)c3ccc(NC(=O)c4ccc(Cl)cc4)cc3)CC2)c1 [TCMDC-138312],21.15,–
O=C(/C=C/c1ccc(Cl)c(Cl)c1)N1CCC(CCN2CCC(c3c[nH]c4ccncc34)CC2)CC1 [TCMDC-140075],91.37,–
N#Cc1cccc(C(=O)NC2CCN(CCCCCNC(=O)/C=C/c3ccc(Cl)c(Cl)c3)CC2)c1 [TCMDC-135841],88.37,–
COc1ccc(C2CCN(CCCCNC(=O)c3ccc(NC(=O)c4ccc(Cl)cc4)cc3)CC2)c(C)c1 [TCMDC-138359],-1.308,–
Cc1ccc(NC(=O)c2ccc(-c3cc4cc(Cl)c(Cl)cc4[nH]3)cc2)cc1OCCN1CCCC1 [TCMDC-141289],43.64,–
Cc1ccc(O)c(-c2cc(C(=O)Nc3ccc(S(=O)(=O)N4CCCCC4)cc3)[nH]n2)c1 [TCMDC-124309],-24.12,–
CN1CCN(c2ccnc3ccc(NC(=O)c4ccc(Cl)c(Cl)c4)cc23)CC1 [TCMDC-139350],4.304,–
CN(C(=O)c1nn(-c2ccccn2)c2nccc(-c3cccs3)c12)C1CCCCC1 [TCMDC-124797],11.83,–
CC1(C)CC2CC(C)(CN2C(=O)c2cc(C(C)(C)C)nn2Cc2ccccc2)C1 (stereo not drawn) [TCMDC-133777],-28.49,–
Brc1ccc(Nc2nc(NCc3ccccc3)c3ccccc3n2)cc1 [TCMDC-124574],42.06,–
Cc1c(Cl)cccc1S(=O)(=O)Nc1ccc(CCN2CCC(N)CC2)cc1 [TCMDC-134083],99.61,–
CC(C)Nc1cc(C(=O)N[C@@H](Cc2ccccc2)[C@H](O)CNC2CCCCC2)cc(N2CCCCS2(=O)=O)c1 [TCMDC-135203],21.45,–
Nc1ncc(-c2ccc(S(=O)(=O)Nc3ccc(C(=O)N[C@@H](CCC(=O)O)C(=O)O)cc3)cc2)c(=O)[nH]1 [TCMDC-137342],-1.262,–
O=C(Nc1cccc([N+](=O)[O-])c1)Nc1cccc(C(F)(F)F)c1 [TCMDC-123674],-87.02,–
CCCCCCCC1CCN(C[C@H](O)c2ccnc3ccc(OC)cc23)CC1 [TCMDC-139640],6.722,–
COc1cc(NC(=O)c2sc(-c3ccc(Cl)cc3)cc2Cl)ccc1OCCN1CCCC1 [TCMDC-135556],-58.99,–
O=C(Nc1cccc(CN2CCN(C(=O)c3cccs3)CC2)c1)c1cccs1 [TCMDC-136329],33.24,–
Cc1cc(OCCCN2CCCCC2)ccc1NC(=O)COc1ccc(Cl)cc1C(=O)c1cc(C#N)cc(C(F)(F)F)c1 [TCMDC-134827],50,–
Cc1nc2ccc(NC(=O)c3cc(S(=O)(=O)N(C)C)ccc3Cl)cc2s1 [TCMDC-124375],38.91,–
COc1ccc2nccc([C@@H](O)CN3CCC(NC(=O)c4ccc(-c5ccc(C#N)cc5)cc4)CC3)c2c1 [TCMDC-141001],7.804,–
Cc1noc(C)c1-c1cccc(C(=O)NC2CCN(CCNC(=O)C(c3ccccc3)c3ccccc3)CC2)c1 [TCMDC-133354],85.49,–
O=C(Nc1ccc(OC2CCN(Cc3ccsc3)C2)c(Cl)c1)c1ccc2ncccc2c1 (stereo not shown) [TCMDC-133951],-25.76,–
CCNc1cc(C(=O)N[C@@H](Cc2ccccc2)[C@H](O)CNC(C)(C)CCCC(C)C)cc(N2CCCCS2(=O)=O)c1 [TCMDC-135211],24.29,–
